Sampled rows, rich in hits. Any-hit rate of the full collection: about 18%.
LDHA inh – qHTS assay for inhibitors of human lactate dehydrogenase | L-lactate dehydrogenase A chain (Homo sapiens), P00338 | purified LDHA, NADH/diaphorase-resazurin fluorescence; stronger effect = lower value | activity change, % (values are at about 110 or 230 µM) | 480,000 compounds, 0.15% hits; in the data active means activity change below about -30%; inconclusive means mostly about -25% to -30%;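 further: plate controls were DMSO wells for no effect and wells without enzyme for full effect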
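LDH5 2 nM; NADH 0.06 mM, pyruvate 0.2 mM; 200 mM Tris pH 7.4, EDTA, Tween-20; 5 min RT. Detection: diaphorase 0.133 mg/mL + resazurin 37 µM, fluorescence ex540/em590 at 0 and 20 min; normalized to enzyme-free and DMSO wells.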
TDP1 cell CPT – qHTS for Inhibitors of human tyrosyl-DNA phosphodiesterase 1 (TDP1): qHTS in cells in presence of CPT | Potency, µM (doses to about 46.2 µM), for the others: top-dose activity change, negative = growth inhibition, hits mostly inhibitors | chicken DT40 Tdp1-/-;hTDP1 cells + 20 nM CPT, ATP luminescence, 48 h | 420,000 compounds, 12% hits; further: potency means the concentration at half of the fitted maximal effect; nearly all actives have a fitted effect of over 55% in size
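Cell growth measured by CellTiter-Glo luminescence after a minimum 48 h, 37 C compound exposure with 20 nM CPT in Tdp1-knockout DT40 cells stably expressing hTDP1, seeded 400/well; qHTS titration format.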
RORgamma inh – qHTS for inhibitors of ROR gamma transcriptional activity | Nuclear receptor ROR-gamma (Mus musculus), P51450 | Drosophila S2 Gal4-RORgamma UAS-luciferase reporter, 20 h | Potency, µM (highest dose often 53.6 µM), for inactives: at the top dose activity change, negative = inhibition, usual class: inhibitors | 310,000 compounds, 5.4% hits; further: potency means the concentration at half of the fitted maximal effect; nearly all actives have a fitted effect of over 60% in size
Target sequence (P51450 whole entry, looked up, the tested form may be a part): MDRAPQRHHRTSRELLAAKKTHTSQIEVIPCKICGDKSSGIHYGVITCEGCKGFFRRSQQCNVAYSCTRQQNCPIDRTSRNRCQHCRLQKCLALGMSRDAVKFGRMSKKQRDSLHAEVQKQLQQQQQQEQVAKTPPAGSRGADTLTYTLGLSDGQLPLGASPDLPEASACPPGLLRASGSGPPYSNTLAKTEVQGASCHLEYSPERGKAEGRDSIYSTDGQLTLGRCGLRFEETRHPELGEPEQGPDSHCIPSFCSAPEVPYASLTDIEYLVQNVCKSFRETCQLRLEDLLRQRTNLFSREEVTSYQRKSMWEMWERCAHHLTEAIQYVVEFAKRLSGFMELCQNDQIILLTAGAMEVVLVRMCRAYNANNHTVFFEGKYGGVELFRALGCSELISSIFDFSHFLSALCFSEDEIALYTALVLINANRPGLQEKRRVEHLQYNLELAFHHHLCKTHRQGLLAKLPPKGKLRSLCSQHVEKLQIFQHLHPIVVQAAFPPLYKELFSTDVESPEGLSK
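A Gal4/UAS one-hybrid system in insect cells: metallothionein-promoter Gal4–ROR gamma fusion plus Photinus luciferase reporter. Copper sulfate 700 uM final, 20 hr ambient incubation, luminescent detection after 10 min with reagent.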
TDP1 cell noCPT – qHTS for Inhibitors of human tyrosyl-DNA phosphodiesterase 1 (TDP1): qHTS in cells in absence of CPT. 420,000 compounds, 15% hits. Potency, µM (highest dose often 46.2 µM), inactives show at the highest dose activity change, negative = growth inhibition, actives largely listed as inhibitors. DT40 Tdp1-/- hTDP1 cells, no CPT, ATP luminescence, 48 h; further: potency means the concentration at half of the fitted maximal effect; nearly all actives have a fitted effect of over 55% in size
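Stably hTDP1-transfected Tdp1-null chicken DT40 cells were treated with library compounds minus camptothecin and grown for at least 48 hr at 37 °C, after which cellular ATP was quantified by luminescence.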
IL1B secr inh – qHTS for Inhibitors of Inflammasome Signaling: IL-1-beta AlphaLISA Primary Screen; THP-1 LPS/ATP IL-1B secretion, AlphaLISA, 16 h; stronger effect = lower value; activity change, % at 57.5 µM; 360,000 compounds, 4.7% hits; AID 743279, 2014; in the data active means activity change below about -50%; inconclusive means mostly about -30% to -49%
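Secreted IL-1B measured by AlphaLISA bead assay after 16 h compound exposure of THP-1 cells; compounds (final up to 57.5 uM) added 1 h before LPS (250 ng/mL) and ATP (1.25 mM) stimulation; lower signal means less secretion.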
VP16 counter – VP16 counterscreen qHTS for inhibitors of ROR gamma transcriptional activity. Potency, µM (series often up to 53.6 µM), inactives show top-dose activity, negative = inhibition, hits mostly inhibitors. 310,000 compounds, 3.5% hits. Drosophila S2 Gal4-VP16 UAS-luciferase, luminescence, 20 h. AID 2546, 2010;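 further: Gal4-VP16 expression switched on by copper sulfate through the metallothionein promoter; potency means the concentration at half of the fitted maximal effect; nearly all actives have a fitted effect of over 50% in size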
* = called active by the depositor; i = inactive; ? = inconclusive; / = no result given; [ ] = another dose, or the depositor's remark. Unless noted, the call rests on the fitted dose curve; in most records, active means well fitted curve in the direction sought with a large enough effect; inconclusive means small, poorly fitted or top-dose-only effect, or another doubt; inactive means no such curve, though single readings can be large; an effect the other way counts as inactive or inconclusive. Unless noted, on the % scale 0 is the no-effect control and ±100 the full control effect.

SMILES	LDHA inh	TDP1 cell CPT	RORgamma inh	TDP1 cell noCPT	IL1B secr inh	VP16 counter
COc1ccc(C(C)=O)cc1CO/N=C/c1ccc(OCc2ccc(Cl)cc2)c(OC)c1	11.7	/	/	/	/	/
CCCCCCOC1(c2ccccc2)OC(=O)c2ccccc21 (configuration not stated)	-1.1	-1.4%	-13.9%	?	-4.8	-7.2%
COC(=O)c1cc(NS(=O)(=O)c2ccc(N3CCOCC3)c(N)c2)cc(C(=O)OC)c1	-0.4	-2.2%	26.1%	-7.8%	-54.1*	-12.5%
CC(C)c1ccc2oc(-c3cc(N)ccc3O)nc2c1	0.1	?	10µM*	?	0.0	22.4µM*
O=C(CNc1ccc(F)cc1Cl)Nc1cccc(S(=O)(=O)N2CCCCC2)c1	1.2	?	/	?	?	/
COCCCNC(=O)c1c(NC(=O)c2cc(=O)c3ccccc3o2)sc2c1CCCC2	2.0	-16.7%	/	5.17µM*	/	/
COC(=O)c1cnn(-c2ccccc2)c1/C=N/NC(=S)Nc1ccccc1	-13.2	?	0.891µM*	20.6µM*	90.8	3.55µM*
COc1cc(CN(C)c2ncnc3sccc23)ccc1OC(F)F	-1.3	16.4µM*	-3.1%	11.6µM*	0.4	?
O=C(CN1C(=O)COc2ccc(S(=O)(=O)N3CCOCC3)cc21)N1CCCCC1	8.6	/	/	/	/	/
CCOc1ccc(S(=O)(=O)Nc2ccc(-c3ccc(N4CCCC4)nn3)cc2)cc1	-3.0	1.6%	/	-12.7%	/	/
O=C1CCSc2ccc(C(=O)NO)cc2N1	-2.1	/	/	/	/	/
CC1=CC(c2ccccc2)n2ncnc2N1 (configuration not stated)	-0.6	4.6%	/	1.5%	26.8	/
O=C(c1ccccc1)N1N=C(C(F)(F)F)CC1(O)c1ccc(F)cc1 (configuration not stated)	-3.3	?	20µM*	?	-4.3	?
C#CCOCCOCCOCCNc1nc(N2CCN(C(=O)CCCCCCCCCCNC(=O)[C@@H](CCSC)n3cc(CCO)nn3)CC2)nc(N2CCN(C(=O)CCCCCCCCCCNC(=O)[C@H](CCCN=C(N)N)n3cc(C[C@@H](C)CC)nn3)CC2)n1	1.5	25.9µM*	/	?	-99.7*	/
O=C1CN(C(=O)c2ccc(Br)o2)C(c2ccccc2)c2cc(Br)ccc2N1 (configuration not stated)	2.3	16.4µM*	14.1%	20.6µM*	?	-16.5%
COC(=O)c1ccc(CSc2nnc(-c3c[nH]c4ccccc34)n2C)o1	-3.9	23.1µM*	23.1%	13µM*	-0.8	1.1%
O=c1c2ccccc2nc(SCc2nc(-c3ccccc3)no2)n1CCCO	-0.5	/	/	/	/	/
Cn1cccc1/C=C1\SC(=Nc2cccc(O)c2)NC1=O	-1.1	20.6µM*	3.16µM*	20.6µM*	30.4	?
CCOC(=O)c1ncc2[nH]c3cccc(OC(C)C)c3c2c1C	/	/	17.8µM*	/	/	?
CCCCC1=CC2=C(c3ccco3)C(=O)C(C)(OC(=O)c3cccs3)C(=O)C2=CO1 (configuration not stated)	/	/	-1.1%	/	/	-3.1%
CCCCCCn1cc(CN2CC(N3CCN(Cc4cccc(C)c4)CC3)CS2(=O)=O)nn1 (configuration not stated)	1.2	?	/	23.1µM*	-11.9	/
Cc1ccccc1Oc1nc2c(C)cccn2c(=O)c1/C=C(\C#N)C(=O)NC1CCS(=O)(=O)C1 (configuration not stated)	-5.1	11.6µM*	23.6%	20.6µM*	-96.7*	-12.5%
O=C(c1ccc(OC2CCN(Cc3ccc(C(F)(F)F)cc3)CC2)cc1)N1CCCCC1	-1.8	?	?	20.6µM*	4.0	-1.7%
O=C(C1CCN(S(=O)(=O)c2cccc3nsnc23)CC1)N1CCn2c1nc1ccccc12	3.8	?	-7.4%	16.4µM*	16.9	-6.2%
CN(CCCc1[nH]nc(N)c1C#N)c1nc(-c2ccccc2)nc2ccccc12	-15.8	/	/	/	/	/
SMILES	LDHA inh	TDP1 cell CPT	RORgamma inh	TDP1 cell noCPT	IL1B secr inh	VP16 counter
C=CCn1c(C)cc(C(=O)COC(=O)c2nn(CCC)c(=O)c3ccccc23)c1C	7.9	/	/	/	/	/
Cc1cc(C)n(-c2nc3ccccc3nc2N2CCN(S(=O)(=O)c3ccc(C)c(C)c3)CC2)n1	-30.2*	/	/	/	/	/
Cc1cccc(C(=O)N2CCc3cc(-c4nc(NC(=O)CN5CCCC5)sc4C)ccc32)c1	-8.2	?	-18.4%	?	-10.4	0.3%
O=C(CCc1nc2ccccc2s1)NCc1cccc(C(F)(F)F)c1	-1.3	/	/	/	/	/
O=S1(=O)C=C(N2CCC3(CC2)OCCO3)c2ccccc21	4.9	/	/	/	/	/
Cc1cc(OC(C)C(=O)Nc2ccncc2)ccc1Cl (configuration not stated)	0.0	13µM*	19.3%	23.1µM*	19.6	11.2µM*
CCN(CC)CCN1c2ccccc2Sc2ccc3ccccc3c21	-2.9	-17.2%	17.0%	16.4µM*	-73.7*	-11.3%
CC(c1nc2ccccc2s1)N(C)C(=O)c1cccc(S(=O)(=O)Nc2ccccc2F)c1 (configuration not stated)	-14.9	/	/	/	/	/
COc1cc(/C=C2\CCC(C3CCCC3)C2=O)cc(OC)c1OC (configuration not stated)	4.6	?	33.1%	16.4µM*	19.0	2.0%
N#C/C(=C\C1=C(N2CCOCC2)C(=C\c2ccc(Cl)cc2)/CC1)C(=O)Nc1ccccc1F	1.7	16.4µM*	?	11.6µM*	16.3	-17.3%
COc1cccc(-c2nc(S(=O)(=O)c3ccc(C)cc3)c(N3CCCCC3)o2)c1	-4.7	20.6µM*	/	18.4µM*	/	/
O=C(Nc1cccnc1)c1cc(-c2cccnc2)nc2ccc(Br)cc12	1.3	?	-1.9%	?	16.3	-15.9%
CN(C)c1ccc(CNC(=O)C2Cc3c(-c4ccccc4Oc4ccccc4)ccnc3O2)cc1 (configuration not stated)	-2.6	?	/	?	-7.8	/
NC(=O)c1cccc(-c2ccnc3c2CC(C(=O)NCCc2ccccc2)O3)c1 (configuration not stated)	2.0	14.6µM*	/	23.1µM*	0.9	/
CCNc1c(NC(=O)c2ccc(OC(C)=O)c(OC)c2)c(=O)oc2ccccc12	-6.5	/	/	/	/	/
O=C(N/N=C/c1ccccc1O)c1cc(=O)[nH]c2ccccc12	/	/	7.94µM*	/	/	?
NC(=O)N=Nc1c(O)[nH]c2c(Br)cc(Br)cc12	/	/	-8.2%	/	/	1.4%

Bioassay records deposited in PubChem BioAssay by National Center for Advancing Translational Sciences (NCATS).
